Holding throughout (parameters): scale not given: direction of the effect not stated beside the values
The target of experiment [1] is Protein translocase subunit SecA (Escherichia coli (strain K12)) (UniProt P10408). Briefly: Assay to Identify E. coli SecA ATPase Inhibitors. To be noted: 30 µM. In kind it is functional.
The target in experiment [2] is T1, Ubiquitin-activating enzyme e1, putative (Leishmania donovani (strain BPK282A1)) (UniProt E9BSI1).
T1 sequence (whole entry): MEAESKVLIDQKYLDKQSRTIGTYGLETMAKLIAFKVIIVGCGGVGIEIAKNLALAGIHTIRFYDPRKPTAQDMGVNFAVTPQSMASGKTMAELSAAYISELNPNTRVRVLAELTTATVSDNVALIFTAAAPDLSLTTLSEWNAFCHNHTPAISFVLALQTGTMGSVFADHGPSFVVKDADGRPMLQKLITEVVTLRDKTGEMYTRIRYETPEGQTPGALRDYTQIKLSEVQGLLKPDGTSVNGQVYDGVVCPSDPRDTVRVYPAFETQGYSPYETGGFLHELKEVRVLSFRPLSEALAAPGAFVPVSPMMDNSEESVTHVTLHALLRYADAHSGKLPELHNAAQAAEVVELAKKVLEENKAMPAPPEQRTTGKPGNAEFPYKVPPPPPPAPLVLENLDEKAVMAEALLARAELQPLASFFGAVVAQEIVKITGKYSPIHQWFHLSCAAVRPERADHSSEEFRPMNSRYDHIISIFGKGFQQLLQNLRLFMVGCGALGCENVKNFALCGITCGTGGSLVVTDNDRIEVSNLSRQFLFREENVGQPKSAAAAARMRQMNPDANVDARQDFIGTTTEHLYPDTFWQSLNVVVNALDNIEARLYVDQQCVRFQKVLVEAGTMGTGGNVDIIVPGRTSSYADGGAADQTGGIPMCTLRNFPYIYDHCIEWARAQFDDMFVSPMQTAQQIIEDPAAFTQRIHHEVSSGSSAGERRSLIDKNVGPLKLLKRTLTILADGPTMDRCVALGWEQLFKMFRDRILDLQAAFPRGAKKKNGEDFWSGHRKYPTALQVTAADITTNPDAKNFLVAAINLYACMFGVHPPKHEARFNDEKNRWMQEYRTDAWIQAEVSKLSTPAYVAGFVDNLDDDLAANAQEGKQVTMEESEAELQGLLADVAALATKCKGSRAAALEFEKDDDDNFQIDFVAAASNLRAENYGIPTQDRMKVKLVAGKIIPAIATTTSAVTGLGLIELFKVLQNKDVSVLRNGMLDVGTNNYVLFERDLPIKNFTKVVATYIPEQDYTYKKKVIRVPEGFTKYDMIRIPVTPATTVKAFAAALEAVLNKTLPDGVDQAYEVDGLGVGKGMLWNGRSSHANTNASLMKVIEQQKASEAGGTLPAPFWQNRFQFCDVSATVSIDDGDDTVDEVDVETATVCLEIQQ
Briefly: Leishmania donovani Ubiquitin Activating Enzyme (LdE1). In kind it is functional. Conditions: 30 µM.

Experiment [3] concerns the target AMP-activated protein kinase, AMPK (Homo sapiens) (UniProt P54646+O43741+P54619+Q9UGJ0+Q9Y478+Q13131+Q9UGI9). Briefly: AMP-dependent Kinase enzyme assay. An in vitro enzyme assay that detects ADP turnover that is directly proportional to AMPK activity. This uses naive AMPK that is activated during the assay with MK-8722. It counts as functional. To be noted: 30 µM.

Experiment [4] concerns the target Sialic acid-binding Ig-like lectin 9 (Homo sapiens) (UniProt Q9Y336). Briefly: Hs-Siglec9 ALPHAscreen SOP 20170721. To be noted: 10 µM. Background: Bead proximity is the source of the signal in Alpha formats.
The next experiment deals with Trypanosoma cruzi. In words: Trypanosoma cruzi phosphomannomutase and mannose-1-phosphate guanylyltransferase assay. It counts as functional. To be noted: 10 µM.
In experiment [5] the target is T2, Arginase-2, mitochondrial (Homo sapiens) (UniProt P78540).
T2 sequence (whole entry): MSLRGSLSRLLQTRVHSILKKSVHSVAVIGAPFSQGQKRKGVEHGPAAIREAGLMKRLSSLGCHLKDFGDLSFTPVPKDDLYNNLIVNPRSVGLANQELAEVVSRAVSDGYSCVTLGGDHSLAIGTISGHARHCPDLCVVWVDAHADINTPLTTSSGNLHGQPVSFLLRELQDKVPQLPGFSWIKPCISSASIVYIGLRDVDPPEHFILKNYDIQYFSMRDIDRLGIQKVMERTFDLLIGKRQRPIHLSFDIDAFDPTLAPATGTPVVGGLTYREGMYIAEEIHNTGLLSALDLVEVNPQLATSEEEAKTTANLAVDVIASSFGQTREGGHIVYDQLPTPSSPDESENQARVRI
In words: in vitro enzyme assay to detect the production of urea directly proportional to the activity of Arginase II. Further: in the data most compounds retested in dose-response had high values. In kind it is functional. To be noted: 33.3 µM.

In experiment [6] the target is T3, Proteasome subunit beta (Trypanosoma cruzi) (UniProt O96673).
T3 sequence (whole entry): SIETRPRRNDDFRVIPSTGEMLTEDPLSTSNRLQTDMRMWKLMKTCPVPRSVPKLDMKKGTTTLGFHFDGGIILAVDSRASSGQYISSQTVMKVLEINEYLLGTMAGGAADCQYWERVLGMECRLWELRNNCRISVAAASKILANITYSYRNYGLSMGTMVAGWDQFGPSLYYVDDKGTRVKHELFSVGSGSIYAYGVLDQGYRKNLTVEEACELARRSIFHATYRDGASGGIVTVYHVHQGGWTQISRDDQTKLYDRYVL
Briefly: Trypanosoma cruzi proteasome chymotrypsin-like activity (TcProtChymo) assay. Further: in the data most compounds retested in dose-response had high values. In kind it is functional. To be noted: 9.37 µM.

Another experiment is filed under the species Homo sapiens. In words: To identify inhibition of the IFN signalling (Jak-Stat) pathway via expression of an eGFP reporter gene under the control of an IFN-stimulated response element (ISRE) containing MxA promoter. In kind it is functional. To be noted: 30 µM. A general note: In a reporter assay the amount or activity of a reporter protein is the signal.

The target in experiment [7] is T4, Tyrosyl-tRNA synthetase, putative (Trypanosoma cruzi (strain CL Brener)) (UniProt Q4DSP6).
T4 sequence (whole entry): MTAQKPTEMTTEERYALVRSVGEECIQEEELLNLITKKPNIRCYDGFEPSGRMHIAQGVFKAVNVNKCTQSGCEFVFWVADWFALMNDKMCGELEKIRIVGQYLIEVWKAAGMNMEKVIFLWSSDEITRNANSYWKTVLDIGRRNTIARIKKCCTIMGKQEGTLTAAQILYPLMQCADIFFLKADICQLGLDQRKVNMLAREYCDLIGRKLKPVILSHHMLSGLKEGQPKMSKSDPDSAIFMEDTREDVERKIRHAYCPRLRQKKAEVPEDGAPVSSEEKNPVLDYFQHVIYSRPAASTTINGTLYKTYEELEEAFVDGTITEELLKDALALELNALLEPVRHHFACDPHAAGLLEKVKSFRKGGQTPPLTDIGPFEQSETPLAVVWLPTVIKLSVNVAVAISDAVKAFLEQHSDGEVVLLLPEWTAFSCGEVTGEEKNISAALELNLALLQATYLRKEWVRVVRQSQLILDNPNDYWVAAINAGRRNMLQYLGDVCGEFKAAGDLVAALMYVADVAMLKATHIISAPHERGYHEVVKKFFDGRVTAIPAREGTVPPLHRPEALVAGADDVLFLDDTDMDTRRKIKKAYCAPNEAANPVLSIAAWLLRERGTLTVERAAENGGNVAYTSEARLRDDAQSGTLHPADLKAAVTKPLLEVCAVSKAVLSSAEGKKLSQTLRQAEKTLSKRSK
Briefly: Trypanosoma cruzi tyrosyl tRNA synthetase (TcYRS) _High Tyrosine SOP. Further: in the data most compounds retested in dose-response had high values. It counts as functional. To be noted: 30 µM.

Experiment [8] deals with T4, Tyrosyl-tRNA synthetase, putative (Trypanosoma cruzi (strain CL Brener)). In words: Trypanosoma cruzi tyrosyl tRNA synthetase (TcYRS) SOP. To be noted: 30 µM. It counts as functional.
Experiment [9] concerns the target Chromo domain-containing protein 1 (Saccharomyces cerevisiae (strain ATCC 204508 / S288c) (Baker's yeast)) (UniProt P32657). Briefly: ScCHD-1 Enzyme Inhibition Assay. Further: in the data most compounds retested in dose-response had high values. In kind it is functional. Conditions: 30 µM.

For some of these results: Results with a measured potency or affinity are listed apart.

Chain of Chromo domain-containing protein 1 (Saccharomyces cerevisiae (strain ATCC 204508 / S288c) (Baker's yeast)) (P32657 whole entry, the tested form may be a part): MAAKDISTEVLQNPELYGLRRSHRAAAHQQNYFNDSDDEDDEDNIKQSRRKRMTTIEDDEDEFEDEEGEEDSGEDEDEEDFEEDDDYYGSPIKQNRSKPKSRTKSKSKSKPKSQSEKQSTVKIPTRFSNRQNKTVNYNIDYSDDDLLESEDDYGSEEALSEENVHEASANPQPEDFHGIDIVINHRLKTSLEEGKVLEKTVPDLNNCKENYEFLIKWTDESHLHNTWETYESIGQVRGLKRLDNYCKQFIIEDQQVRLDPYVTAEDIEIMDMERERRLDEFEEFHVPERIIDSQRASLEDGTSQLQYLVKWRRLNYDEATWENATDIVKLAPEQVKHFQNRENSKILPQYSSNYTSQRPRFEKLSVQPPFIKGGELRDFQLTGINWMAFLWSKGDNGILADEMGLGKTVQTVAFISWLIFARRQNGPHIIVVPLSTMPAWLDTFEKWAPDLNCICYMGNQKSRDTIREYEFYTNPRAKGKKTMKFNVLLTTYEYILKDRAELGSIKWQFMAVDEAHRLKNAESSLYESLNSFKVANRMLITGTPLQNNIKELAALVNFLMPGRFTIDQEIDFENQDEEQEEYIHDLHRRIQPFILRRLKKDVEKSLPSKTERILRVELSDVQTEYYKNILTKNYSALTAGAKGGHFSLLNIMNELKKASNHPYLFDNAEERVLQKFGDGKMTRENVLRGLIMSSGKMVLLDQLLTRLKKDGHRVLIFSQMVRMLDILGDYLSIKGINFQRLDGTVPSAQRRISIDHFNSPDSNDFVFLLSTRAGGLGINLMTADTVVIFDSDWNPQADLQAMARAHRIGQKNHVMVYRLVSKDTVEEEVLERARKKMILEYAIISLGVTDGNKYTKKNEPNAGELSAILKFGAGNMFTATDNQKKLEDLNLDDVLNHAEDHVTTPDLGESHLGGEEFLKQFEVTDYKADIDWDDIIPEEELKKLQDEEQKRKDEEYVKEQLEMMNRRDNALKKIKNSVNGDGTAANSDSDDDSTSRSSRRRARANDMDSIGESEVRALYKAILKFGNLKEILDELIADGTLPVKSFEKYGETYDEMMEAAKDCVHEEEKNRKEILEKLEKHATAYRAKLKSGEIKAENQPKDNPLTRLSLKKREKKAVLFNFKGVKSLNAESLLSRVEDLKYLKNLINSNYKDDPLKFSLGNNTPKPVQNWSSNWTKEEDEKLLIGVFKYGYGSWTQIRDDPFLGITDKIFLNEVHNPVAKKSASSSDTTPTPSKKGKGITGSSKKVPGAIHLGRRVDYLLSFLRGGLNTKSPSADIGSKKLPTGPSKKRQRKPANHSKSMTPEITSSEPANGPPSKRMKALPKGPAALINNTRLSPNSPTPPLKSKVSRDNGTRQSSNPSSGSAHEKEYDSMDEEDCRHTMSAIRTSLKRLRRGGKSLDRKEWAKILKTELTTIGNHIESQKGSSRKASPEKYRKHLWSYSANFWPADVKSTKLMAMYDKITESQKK
Chain of Sialic acid-binding Ig-like lectin 9 (Homo sapiens) (Q9Y336 whole entry): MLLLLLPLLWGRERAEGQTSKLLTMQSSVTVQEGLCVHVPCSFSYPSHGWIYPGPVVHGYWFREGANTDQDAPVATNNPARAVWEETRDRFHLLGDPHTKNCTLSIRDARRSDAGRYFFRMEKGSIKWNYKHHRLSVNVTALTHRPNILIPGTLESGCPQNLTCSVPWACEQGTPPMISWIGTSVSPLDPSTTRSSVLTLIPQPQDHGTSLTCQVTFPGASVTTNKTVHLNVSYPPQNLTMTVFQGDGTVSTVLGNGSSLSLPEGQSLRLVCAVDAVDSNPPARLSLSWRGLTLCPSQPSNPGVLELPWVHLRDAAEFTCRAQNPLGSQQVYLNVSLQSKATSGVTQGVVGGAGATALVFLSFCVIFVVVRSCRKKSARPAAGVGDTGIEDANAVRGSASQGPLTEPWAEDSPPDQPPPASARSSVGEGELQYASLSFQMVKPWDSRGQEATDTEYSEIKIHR
Chain of Protein translocase subunit SecA (Escherichia coli (strain K12)) (P10408 whole entry): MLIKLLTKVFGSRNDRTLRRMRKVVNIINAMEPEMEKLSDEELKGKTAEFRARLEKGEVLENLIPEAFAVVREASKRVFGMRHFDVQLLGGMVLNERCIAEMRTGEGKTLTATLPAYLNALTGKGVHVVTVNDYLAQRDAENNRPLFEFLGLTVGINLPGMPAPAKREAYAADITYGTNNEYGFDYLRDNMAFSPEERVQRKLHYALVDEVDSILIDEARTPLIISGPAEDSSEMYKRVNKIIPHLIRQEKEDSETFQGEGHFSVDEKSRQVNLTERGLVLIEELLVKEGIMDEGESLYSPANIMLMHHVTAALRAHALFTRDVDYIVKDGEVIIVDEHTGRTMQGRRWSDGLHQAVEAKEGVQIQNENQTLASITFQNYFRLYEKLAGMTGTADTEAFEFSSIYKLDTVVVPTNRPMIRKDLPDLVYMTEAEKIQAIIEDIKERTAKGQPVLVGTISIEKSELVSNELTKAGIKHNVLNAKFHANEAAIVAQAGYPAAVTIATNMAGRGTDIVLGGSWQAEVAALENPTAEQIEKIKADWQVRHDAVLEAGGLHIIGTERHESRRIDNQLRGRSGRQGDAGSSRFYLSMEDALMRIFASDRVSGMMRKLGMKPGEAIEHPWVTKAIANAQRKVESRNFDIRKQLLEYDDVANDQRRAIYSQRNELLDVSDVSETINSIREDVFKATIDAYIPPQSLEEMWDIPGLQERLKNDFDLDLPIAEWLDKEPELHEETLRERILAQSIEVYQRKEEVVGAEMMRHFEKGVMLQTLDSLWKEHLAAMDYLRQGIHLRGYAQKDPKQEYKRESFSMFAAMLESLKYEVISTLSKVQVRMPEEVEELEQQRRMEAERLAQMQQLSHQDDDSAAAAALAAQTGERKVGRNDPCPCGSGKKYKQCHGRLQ

Turning to `COc1cccc(CN2CCN(C(=O)CN3CCOCC3)CC2)n1`, the Percent Effect is 0.629% in experiment [1]; -10.5% in experiment [2]; -3.06% in [3]; 3.57% in [4]; 4.76% with Trypanosoma cruzi; 3.6% in [5]. Further, the Percent Effect in experiment [6] amounted to 4.99%; in the experiment filed under Homo sapiens it was 7.19%; in [7] it was 2.46%; in experiment [8], 6.17%; in experiment [9], 2.89%.

In the case of `CCCc1cc(C(=O)N(C)Cc2cccc3ncccc23)n(C)n1`, the Percent Effect in [1] is -4.03%; in experiment [2], 15.6%; in experiment [3], 2.46%; in experiment [4], 20.3%; in the experiment with Trypanosoma cruzi, 3.25%; in [5], -19.3%. Moreover, the Percent Effect in experiment [6] is 14.6%; in the experiment filed under Homo sapiens, 36.1%; in experiment [7] it was 7.53%; in [8], 18.5%; in experiment [9] it was -8.05%.

`Cc1nn(C)c(N(C)C)c1CNCc1ccccc1Cn1cncn1`: the Percent Effect in experiment [1] is -6.25%; in [2], 6.33%; in experiment [3], -0.0601%; in experiment [4], 1.64%; with Trypanosoma cruzi it was -1.33%; in experiment [5], 0.215%. For the same molecule, the Percent Effect was 6.52% in experiment [6]; 3.54% in the experiment listed under Homo sapiens; 3.12% in [7]; -5.06% in experiment [8]; -11.2% in [9].

Regarding `CCOc1cccc2c1OCC(C(=O)NS(=O)(=O)c1ccc(Cl)cc1)=C2`, the Percent Effect in experiment [1] was -8.58%; in [2], -2.7%; in experiment [3], 102%; in experiment [4], 7.55%; in the experiment on Trypanosoma cruzi, -5%; in experiment [5] it was -5.61%. Further, the Percent Effect is -2.52% in experiment [6]; 18.9% in the experiment filed under Homo sapiens; -23.1% in experiment [7]; -33.3% in experiment [8]; -6.64% in [9].

Consider `CCOCCCn1c(NC(=O)c2cnn(C)c2)nc2ccccc21`, for which the Percent Effect in experiment [1] is -5.81%; in experiment [2] it was 5.2%; in [3], 2.7%; in experiment [4], 15%; in the experiment on Trypanosoma cruzi it was -1.69%; in [5] it was -1.07%. The Percent Effect in [6] is 2.37%; in the experiment listed under Homo sapiens, 11.1%; in experiment [7], 6.8%; in experiment [8], 14.6%; in [9], -2.58%.

As for `CCCS(=O)(=O)NCC1CCOc2ccccc2C1` (stereo unspecified), the Percent Effect in experiment [1] was -7.2%; in experiment [2], 0%; in experiment [3] it was 3.87%; in [4], 5.88%; in the experiment on Trypanosoma cruzi, -5.61%; in experiment [5], 17.9%. The Percent Effect in experiment [6] was 5.32%; in the experiment filed under Homo sapiens, -3.37%; in experiment [7], 0%; in experiment [8], 6.17%; in experiment [9], 3.34%.

Turning to `Cc1[nH]ccc1C(=O)N1CCC(c2nnc(Cn3ccnc3)n2C)CC1`, the Percent Effect in experiment [1] was -1.99%; in experiment [2], 8.22%; in [3], -2.31%; in experiment [4] it was 4.71%; in the experiment with Trypanosoma cruzi, -4.56%; in experiment [5], -4.79%. Besides, the Percent Effect is 15.3% in experiment [6]; 22.3% in the experiment filed under Homo sapiens; 6.25% in experiment [7]; 16.1% in experiment [8]; 0.967% in [9].

`CCN(CC(=O)NC(C)C)S(=O)(=O)N1CCCCCC1`: the Percent Effect was -2.15% in experiment [1]; 16.2% in experiment [2]; -3.94% in experiment [3]; 11.8% in experiment [4]; 2.64% with Trypanosoma cruzi; 3.23% in [5]. Further, the Percent Effect is 12.3% in experiment [6]; 5.69% in the experiment filed under Homo sapiens; 3.23% in [7]; 16.1% in [8]; -10.9% in experiment [9].

On to `CN(Cc1ccco1)C(=O)C1CSCN1C(=O)c1cccnc1` (stereo unspecified), for which the Percent Effect in experiment [1] is -3.86%; in experiment [2], 0%; in experiment [3] it was 0.482%; in experiment [4], 1.7%; with Trypanosoma cruzi, 0.467%; in experiment [5], -3.96%. Further, the Percent Effect is 4.65% in experiment [6]; -7.95% in the experiment listed under Homo sapiens; -0.493% in experiment [7]; 1.24% in experiment [8]; -0.736% in experiment [9].

Turning to `O=C(Nc1nc2c(s1)CCC2)c1cccnc1N1CCOCC1`, the Percent Effect in experiment [1] is -0.311%; in [2] it was -2.63%; in experiment [3], 9.51%; in [4], -0.88%; in the experiment on Trypanosoma cruzi it was -4.19%; in experiment [5] it was 11.8%. The Percent Effect in experiment [6] was 4.7%; in the experiment filed under Homo sapiens, 2.75%; in [7], 0%; in experiment [8] it was -2.6%; in [9] it was 1.45%.

For the molecule `Cc1cc(N2CCC(N(C)C(=O)Nc3ccccc3)CC2)nc(C)n1`, the Percent Effect in experiment [1] was -4.81%; in [2] it was 8.22%; in experiment [3], 12.3%; in [4] it was -3.15%; in the experiment on Trypanosoma cruzi it was -1.18%; in experiment [5], 6.36%. Besides, the Percent Effect in experiment [6] is 12.8%; in the experiment listed under Homo sapiens it was 6.79%; in experiment [7] it was 4.3%; in [8], 10%; in experiment [9], -2.89%.
